Screening data deposited in PubChem BioAssay by several laboratories.
Beta cell apopt = blocks beta cell apoptosis | protection from apoptosis, % (concentration not given with the values) | 300,000 compounds, 0.8% hits | AID 435005 | INS-1E cytokine-induced death, ATP luminescence, 48 h; percent of positive-control rescue, neutral wells zero;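 active means Every replicate reaches about 75%, or at least half do and their mean reaches it too, limit read from the data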;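 further: 0% = cytokine-treated negative control wells and 100% = positive control rescue; higher means more ATP so stronger rescue from cytokine killing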
Gli-Sufu antag = Gli-Sufu pathway antagonism; Sufu-KO-LIGHT fibroblasts, Gli luciferase reporter luminescence; inhibition, % at 5 µM; 340,000 compounds, 0.74% hits;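 active means inhibition above about 55%, limit read from the data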;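 further: 0% = DMSO-treated cells and 100% = wells with medium but no cells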
Mdm2-MdmX inh = inhibitors of human Mdm2/MdmX interaction; SaOS-2 split-luciferase Mdm2/MdmX complementation, luminescence; AID 485346; 330,000 compounds, 3% hits; inhibition, % at 8 µM; O15151+Q00987;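 active means inhibition of at least 50% at 8 µM in the primary screen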
Target sequence (O15151 whole entry, looked up): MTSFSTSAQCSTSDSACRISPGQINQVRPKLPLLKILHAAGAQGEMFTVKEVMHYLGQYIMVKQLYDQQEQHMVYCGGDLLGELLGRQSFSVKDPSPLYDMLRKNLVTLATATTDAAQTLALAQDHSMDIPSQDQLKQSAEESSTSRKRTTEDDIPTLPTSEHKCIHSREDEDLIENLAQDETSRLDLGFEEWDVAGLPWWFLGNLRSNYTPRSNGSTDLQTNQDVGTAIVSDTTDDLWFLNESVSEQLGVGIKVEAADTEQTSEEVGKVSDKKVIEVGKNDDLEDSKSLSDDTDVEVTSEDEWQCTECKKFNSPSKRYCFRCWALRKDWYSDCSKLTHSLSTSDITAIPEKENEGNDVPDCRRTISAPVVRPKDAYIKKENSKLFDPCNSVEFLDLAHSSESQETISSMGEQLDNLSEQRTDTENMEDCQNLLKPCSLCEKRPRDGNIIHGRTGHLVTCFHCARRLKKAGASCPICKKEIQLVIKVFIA
Target sequence (Q00987 whole entry, looked up): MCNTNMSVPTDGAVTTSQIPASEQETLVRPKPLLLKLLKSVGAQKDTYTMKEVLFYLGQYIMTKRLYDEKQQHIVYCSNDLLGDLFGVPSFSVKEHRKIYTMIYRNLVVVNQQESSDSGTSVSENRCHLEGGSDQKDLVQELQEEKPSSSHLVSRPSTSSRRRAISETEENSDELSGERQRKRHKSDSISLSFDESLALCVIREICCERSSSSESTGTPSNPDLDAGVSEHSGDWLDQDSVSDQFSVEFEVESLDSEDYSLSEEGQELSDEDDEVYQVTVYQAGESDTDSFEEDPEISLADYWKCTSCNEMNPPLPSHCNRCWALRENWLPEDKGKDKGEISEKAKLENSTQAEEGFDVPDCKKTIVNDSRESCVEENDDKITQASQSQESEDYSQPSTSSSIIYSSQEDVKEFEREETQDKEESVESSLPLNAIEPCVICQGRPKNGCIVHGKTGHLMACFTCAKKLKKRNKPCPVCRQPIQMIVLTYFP
CSC inhib = cancer stem cell inhibition. cancer stem cell-like cells viability, luminescence. inhibition, % at 7.5 µM. 300,000 compounds, 1.1% hits; in the data active means inhibition above about 75%; tested in HMLE shEcad cells
697 NFkB inh = inhibitors of the PMA/ionomycin-induced NF-kB reporter in 697 B cells | 330,000 compounds, 0.33% hits | AID 435022 | 697 B-cell NF-kB luciferase reporter, 16 h | inhibition, % at 4 µM; in the data active means inhibition above about 35%
Jurkat NFkB inh = lowers PMA/ionomycin-induced NF-kB signal in Jurkat cells; inhibition, % at 4 µM; PMA/ionomycin-induced NF-kB luciferase reporter, luminescence; 330,000 compounds, 0.53% hits; in the data active means inhibition above about 50%
Mdm2-MdmX conf = confirmation of human Mdm2/MdmX interaction inhibitors; Mdm2-MdmX binding, luminescent assay; shares compounds with Mdm2-MdmX inh; inhibition, % at 8 µM; 10,000 compounds, 55% hits; in the data active means inhibition above about 40%
Full FLuc ctr = full-length luciferase inhibition in Mdm2/MdmX counter-screen | shares compounds with Mdm2-MdmX inh | SaOS-2 full-length luciferase counterscreen, luminescence | inhibition, % at 8 µM | 6,200 compounds, 77% hits;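 active means mean inhibition at 8 µM reaching about 37%, which flags the compound as non-specific, limit read from the data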;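 further: p53-null SaOS-2 cells with luciferase driven by a doxycycline-inducible promoter; compound on cells about two nights before reading with doxycycline added after day one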
* = called active by the depositor; x = not tested or not shown; + = active, no number. Hits are enriched below; roughly 4.5% of the tested compounds scored in any of these assays.

SMILES	Beta cell apopt	Gli-Sufu antag	Mdm2-MdmX inh	CSC inhib	697 NFkB inh	Jurkat NFkB inh	Mdm2-MdmX conf	Full FLuc ctr
Nc1ncnc2c1ncn2CCOc1ccccc1	-2	-5	59*	-21	-54	9	7	x
CCC(=NCCc1c(C)[nH]c2ccccc12)C1=C(O)CC(c2ccccc2)CC1=O (stereo not drawn)	17	2	71*	65	-18	49	52*	50*
N#Cc1c(N)nc(Sc2ccc(Cl)cc2)c(C#N)c1-c1ccccc1Cl	25	11	80*	59	-50	0	48*	51*
O=C(O)c1cccnc1SCc1cccc(Br)c1	-3	2	-32	16	7	-16	x	x
Cc1cc(NC(=O)/C=C/C(=O)N(CC(=O)NC2CCCC2)c2cccc3ccccc23)no1	-8	1	53*	-1	21	-2	32	x
Cc1ccc(C)c(N2CCN(C(=O)C3CCCN(c4ncnc5c4nc4n5CCCCC4)C3)CC2)c1 (stereo not drawn)	13	43	35	-9	-51	1	x	x
CCN1C(=O)[C@H]2[C@@H](c3ccc(Cl)cc3)N3C(=O)CN(CC4CC4)C(=O)[C@@]3(Cc3ccccc3)[C@H]2C1=O	0	-10	10	-7	7	-1	x	x
O=C(C[C@H]1C/C=C\CC[C@@H](Cc2ccc(F)cc2)C(=O)OCCNC1=O)NCCO	-9	3	18	x	6	-8	x	x
CC(=O)c1c(C)[nH]c(C(=O)Nc2ccc(C)cn2)c1C	-7	23	53*	-7	-100	-7	48*	74*
Cc1cccc(N2CCN(C(=O)c3cn(C)c(=O)c4c3c3ccccc3n4C)CC2)c1C	-16	8	59*	60	3	10	45*	64*
CCc1c(C(=O)c2ccc(Cl)cc2)oc2c(C)c3oc(=O)cc(C)c3cc12	-14	14	59*	-10	-16	16	15	x
COc1cc(/C(C)=N/NC(=O)c2nnn(-c3nonc3N)c2-c2cccs2)ccc1O	3	-1	69*	4	-25	6	6	x
CCCN1C(=O)c2ccccc2NC1c1ccc(OC)cc1OC (stereo not drawn)	-2	-1	-25	-7	-23	-9	x	x
O=Cc1cc(OCc2ccccc2)ccc1[B-](F)(F)F	x	-14	x	x	x	x	x	x
O=C(CCN1C(=O)S/C(=C\c2ccccc2)C1=O)NC1CCS(=O)(=O)C1 (stereo not drawn)	-3	0	3	2	13	-2	x	x
CCc1ccc(NC(=O)c2cc(C)on2)cc1	-4	-55	-106	6	-119	-145	x	x
O=C(Nc1ccc2c(c1)COC2=O)c1ccc(Cl)c(Cl)c1	2	-59	-52	-7	-48	-76	x	x
Cc1onc(-c2ccccc2)c1-c1nnc(-c2ccccc2C(F)(F)F)o1	-1	1	26	17	7	-6	x	x
Cn1nc(C(F)(F)F)c(-c2ccc(Br)cc2)c1NC(=O)Nc1ccc(F)cc1F	32	3	91*	62	-5	18	50*	39*
CCO[C@H]1OC(C(=O)NCc2nc3ccccc3[nH]2)=C[C@@H](c2ccccc2)[C@@H]1CCCO	-6	-1	-5	-6	15	6	x	x
COc1ccc(Cc2[nH]n3c(=O)cc(C)nc3c2-c2ccccc2)cc1	-5	-4	39	29	23	8	x	x
COc1ccc(C2C3=C(Nc4ncnn42)c2ccccc2CCC3)cc1 (stereo not drawn)	4	2	13	9	-11	-17	x	x
O=C(NC1CCCC1)C1CCN(C(=O)c2cccc(Cl)c2)CC1	5	-8	-41	x	-13	-13	x	x
O=C(CSc1ncnc2c1nnn2Cc1ccccc1)NC1CCCCC1	-22	9	6	9	-8	1	x	x
CCOc1ccc(C(C(=O)NCC2CCCO2)N(Cc2cccs2)C(=O)c2snc(C(N)=O)c2N)cc1 (stereo not drawn)	5	8	50*	11	30	22	51*	78*
SMILES	Beta cell apopt	Gli-Sufu antag	Mdm2-MdmX inh	CSC inhib	697 NFkB inh	Jurkat NFkB inh	Mdm2-MdmX conf	Full FLuc ctr
CS(=O)(=O)N(CC(=O)NC1CC2CCC1C2)c1ccc(Oc2ccccc2)cc1 (stereo not drawn)	-2	7	-37	-7	-13	8	x	x
CS(=O)(=O)c1ccc(C(=O)OCc2nnc(-c3ccc(Cl)cc3)o2)cc1[N+](=O)[O-]	-15	-13	96*	48	20	5	60*	15
CCOC(=O)c1sc(NC(=O)CSc2nc3c(cc2C#N)CCCCC3)c(C#N)c1C	6	-15	72*	35	-122	-18	26	x
N#CC1=C(c2ccccc2)/C(=C/c2ccccc2)OC1=O	1	-18	100*	-6	6	19	75*	49*
COc1ccc(NC(=O)c2cc(-c3ccccc3Cl)no2)cc1	1	25	-1	-11	5	-21	x	x
C[C@@H]1CC=C[C@H]2[C@H]1C(=O)N(Cc1ccccc1)[C@H]2c1ccc2ccccc2c1Br	x	8	84*	x	-165	29	27	x
Cc1ccc(-c2nn(CC(=O)NCc3cc(-c4nn(C)c(=O)c5ccccc45)ccc3C)c(=O)c3ccccc23)cc1	41	10	97*	-5	-13	4	20	x
CC1CCN(C(=O)c2ccc(NC3=C(Cl)C(=O)N(Cc4ccccc4)C3=O)cc2)CC1	x	-6	58*	x	-1	16	38	x
CCN(Cc1ccccc1)S(=O)(=O)c1ccc(C(=O)N(CCCN(C)C)c2nc3c(C)c(C)ccc3s2)cc1	x	19	97*	-3	-12	11	46*	49*
O=C(NC1CCCc2ccccc21)c1ccc(Br)cc1 (stereo not drawn)	-5	-7	7	-5	6	26	x	x
O=C(NCc1ccc(F)cc1)c1ccccc1OCc1ccccc1	5	9	-19	-5	-30	-3	x	x
C[C@@H]1CN([C@H](C)CO)C(=O)c2cc(NS(=O)(=O)c3ccc(F)cc3)ccc2O[C@@H]1CN(C)Cc1ccc(Cl)c(Cl)c1	x	-5	78*	x	-11	-12	57*	50*
COc1ccc(CN(CCC(c2ccc(F)cc2)C2CCOC(C)(C)C2)C(=O)c2ccco2)cc1 (stereo not drawn)	-4	23	76*	27	-1	5	53*	131*
NC(=O)c1ccc(N2CCN(c3ccccc3O)CC2)c([N+](=O)[O-])c1	4	26	4	5	-23	1	x	x
COc1ccccc1NS(=O)(=O)c1cc(NC(=O)c2[nH]c(C)c(C(C)=O)c2C)ccc1N1CCOCC1	47	7	61*	-23	-4	29	30	x
Cc1ccc(C)c(OCC(=O)Nc2cccc(S(=O)(=O)NC3=NCCCCC3)c2)c1	-6	9	13	-7	3	-11	x	x
CCC(Sc1nc2cc3c(cc2c(=O)n1Cc1ccco1)OCO3)C(=O)Nc1ccccc1OC (stereo not drawn)	18	5	61*	4	-13	-7	44*	80*
c1ccc(-c2nc3nc4ccccc4nc3n2Cc2ccco2)cc1	6	7	-37	8	-164	-82	x	x
COc1ccc(C(=O)N/N=C/c2cccc3cccnc23)cc1	41	23	19	-3	-7	-1	x	x
CCCC(=O)NC(c1ccccc1OC)c1ccc2cccnc2c1O (stereo not drawn)	95*	x	77*	119*	-10	46	82*	50*
